In the library only some 7.4% were active in any assay of this set; here they are far more common.
NPC1 prom act: activates the NPC1 promoter. 320,000 compounds, 2.4% hits. Huh7 NPC1 promoter luciferase reporter, 24 h. AID 485313. Potency, µM (highest dose often 9.22 µM), most hits filed as activators; note: nearly all actives have a fitted effect of over 60% in size
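Compounds in DMSO were transferred onto Huh7 NPC1-luciferase reporter cells pre-incubated 2 h; after 24 h at 37 °C, Amplite reagent was dispensed and luminescence recorded 10 min later.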
ELG1 genotox: induces genotoxicity in HEK293T cells with luciferase-tagged ELG1; HEK293T ELG1-luciferase reporter, luminescence, 16 h; 330,000 compounds, 1.3% hits; Potency, µM (series often up to 46 µM), most hits filed as activators; note: nearly all actives have a fitted effect of over 60% in size
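After overnight (16 hr) compound treatment at 37 °C, ELG1-luciferase HEK293T cells were lysed with ONE-Glo; luminescence quantified 30 min later at room temperature.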
SMN2 splice enh: enhancers of SMN2 splice variant expression; HEK293 SMN2-luciferase splicing reporter, luminescence, 30-36 h; Potency, µM (top dose mostly 46.1 µM), most hits filed as activators; 210,000 compounds, 2.8% hits; AID 1458; note: nearly all actives have a fitted effect of over 55% in size
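HEK293 cells carry an SMN2 […]–luciferase reporter in which exon 7 inclusion puts luciferase in frame. Cells were plated 10-12 h before compound addition, then incubated 30-36 h at 37C. ONE-Glo luminescence was read; sodium butyrate at 4.5 mM final served as control.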
p53 reactivation: restores transcriptional activity of mutant p53; 320,000 compounds, 0.063% hits; AID 504706; Potency, µM (titrated, usually from 92.2 µM), actives largely listed as activators; H1299 p53-A138V BP100-luciferase reporter, luminescence, 24 h; note: nearly all actives have a fitted effect of over 45% in size
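H1299 (p53-null), stable ts p53-A138V + BP100-Luc; 1000 cells/well, Opti-MEM/10% FBS; cpd 4 pt, 1:5; 24 h, 37 deg C, 5% CO2; detection reagent 10 min RT; luminescence.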
FLuc counter: firefly luciferase modulation, counter-screen for miR-21 project; P08659; purified FLuc, Km substrates, luminescence inhibition; Potency, µM (top dose mostly 57.5 µM), actives largely listed as inhibitors; 360,000 compounds, 6.9% hits; AID 588342; note: nearly all actives have a fitted effect of over 55% in size
Target sequence (P08659 whole entry, looked up): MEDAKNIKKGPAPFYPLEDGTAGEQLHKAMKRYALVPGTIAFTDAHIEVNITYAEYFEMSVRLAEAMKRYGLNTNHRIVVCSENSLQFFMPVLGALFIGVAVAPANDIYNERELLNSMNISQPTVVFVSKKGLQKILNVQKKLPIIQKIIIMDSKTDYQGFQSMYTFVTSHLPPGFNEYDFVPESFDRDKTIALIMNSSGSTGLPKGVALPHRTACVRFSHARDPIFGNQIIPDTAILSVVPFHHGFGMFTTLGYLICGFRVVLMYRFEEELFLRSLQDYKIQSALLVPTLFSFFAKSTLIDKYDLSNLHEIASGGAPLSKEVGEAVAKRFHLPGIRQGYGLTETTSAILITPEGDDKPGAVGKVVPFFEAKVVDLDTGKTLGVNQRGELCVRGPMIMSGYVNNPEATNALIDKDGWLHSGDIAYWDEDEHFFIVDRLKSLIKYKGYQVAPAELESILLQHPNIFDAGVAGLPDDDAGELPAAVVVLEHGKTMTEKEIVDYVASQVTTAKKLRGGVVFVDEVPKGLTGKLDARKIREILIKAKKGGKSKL
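Purified P. pyralis luciferase (10nM final) with 10uM D-luciferin and 10uM ATP (Km levels) in 50mM Tris acetate pH 7.5, 10mM Mg acetate, 0.01% Tween-20, 0.05% BSA; qHTS 6-point titration, ~60 µM downward; luminescence read.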
Rab9 promoter act: activators of Rab9 promoter | Huh7 Rab9 promoter-luciferase reporter, luminescence, 24 h | Potency, µM (top dose mostly 9.22 µM), actives largely listed as activators | 320,000 compounds, 2.8% hits | AID 485297; note: nearly all actives have a fitted effect of over 60% in size
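Rab9 promoter-driven luciferase in stably transfected Huh7 cells; 1500 cells/well rested 2 h, exposed to compound in DMSO for 24 h at 37 °C, 5% CO2. Luminescence read 10 min after adding luciferase reagent at ambient temperature.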
Hits are given with their value. Calls come from the whole dose curve; as a rule, active = well fitted curve in the direction sought with a large enough effect; inconclusive = small, poorly fitted or top-dose-only effect, or another doubt; inactive = no such curve, though single readings can be large; an effect the other way counts as inactive or inconclusive.

For CCN(CC)c1ccc(NC(=O)CN2C(=O)c3cccnc3Sc3ccccc32)c(C)c1 the results were FLuc counter inactive.
For COc1cc(/C=C2\SC(=N)N(c3ccc(F)cc3)C2=O)ccc1O the results were NPC1 prom act inactive, ELG1 genotox inactive, SMN2 splice enh inactive, p53 reactivation inactive, FLuc counter inactive and Rab9 promoter act inactive.
For CC(/C=N/NC(=O)c1ccco1)=C\c1ccccc1 the results were NPC1 prom act 0.56µM, ELG1 genotox 2.3µM, SMN2 splice enh 2.5µM, p53 reactivation inactive, FLuc counter 2.4µM and Rab9 promoter act 0.35µM.
For O=C(CCS(=O)(=O)c1ccccc1)N1CCN(c2ccccc2)CC1 the results were NPC1 prom act 2.82µM, ELG1 genotox inconclusive, p53 reactivation inconclusive, FLuc counter 12µM and Rab9 promoter act 1.58µM.
O=C(OCC1CC(c2ccccc2)=NO1)c1ccc(Br)cc1 (stereo not given) was read as NPC1 prom act inactive, ELG1 genotox inactive, SMN2 splice enh inconclusive, p53 reactivation inconclusive, FLuc counter inactive and Rab9 promoter act inactive.
For Cc1ccc2nc3c(cc(C#N)c(=O)n3-c3nnc(SCc4ccc(F)cc4)s3)c(=O)n2c1 the results were SMN2 splice enh inactive and FLuc counter inactive.
CC(=O)Nc1nc2cc(N)ccc2s1 was read as NPC1 prom act inactive, ELG1 genotox inactive, p53 reactivation inactive, FLuc counter inactive and Rab9 promoter act inactive.
`Cc1ccc(C(=O)N2CCCCC2)cc1S(=O)(=O)N1CCCCCC1` gave NPC1 prom act inactive, ELG1 genotox inactive, p53 reactivation inactive, FLuc counter inactive and Rab9 promoter act inactive.
`O=C(Cn1nnc(-c2ccc(N3CCOCC3)cc2)n1)OC1CCCCC1` gave NPC1 prom act inactive, ELG1 genotox inactive, SMN2 splice enh inactive, p53 reactivation inactive, FLuc counter 12µM and Rab9 promoter act inactive.
Cc1cc(C(=O)COC(=O)c2ccccc2Br)c(C)n1CC1CCCO1 (stereo not given) was read as NPC1 prom act inactive, ELG1 genotox inconclusive, p53 reactivation inactive, FLuc counter 0.107µM and Rab9 promoter act inactive.
Cc1ccc(Nc2cc(C)nc(-c3ccccc3O)n2)cc1 was read as NPC1 prom act inactive, ELG1 genotox inconclusive, SMN2 splice enh inactive, p53 reactivation inactive, FLuc counter 23.9µM and Rab9 promoter act inactive.
COc1ccc(NC(=O)Nc2nnc(-c3ccncc3)s2)cc1 was read as NPC1 prom act inactive, ELG1 genotox inactive, SMN2 splice enh inactive, p53 reactivation inactive, FLuc counter inconclusive and Rab9 promoter act inconclusive.
`COc1ccc(OC)c(C2Nc3nc4ccccc4n3C(C)=C2C(=O)Nc2ccc(C)cc2C)c1` (stereo not given) gave NPC1 prom act inactive, ELG1 genotox inactive, SMN2 splice enh 7.9µM, p53 reactivation inactive, FLuc counter inactive and Rab9 promoter act inactive.
For c1ccc(OCCCCn2cnc3ccccc32)cc1 the results were NPC1 prom act inactive, ELG1 genotox inactive, SMN2 splice enh inactive, p53 reactivation inactive, FLuc counter inactive and Rab9 promoter act inactive.
`COCCn1c(C)cc(C(=O)CSc2nc3ccccc3c(=O)[nH]2)c1C` gave NPC1 prom act 1.78µM, ELG1 genotox inconclusive, SMN2 splice enh inconclusive, FLuc counter 5.36µM and Rab9 promoter act 1.58µM.
`O=c1[nH]c(COc2ccc(Cl)cc2Cl)nc2ccccc12` gave NPC1 prom act 2.5µM, ELG1 genotox 9.2µM, p53 reactivation inconclusive, FLuc counter 1.7µM and Rab9 promoter act 2.2µM.
For Cc1cc(S(=O)(=O)Nc2cc3c(cc2NCc2ccccc2)n(C)c(=O)n3C)ccc1F the results were SMN2 splice enh 10µM and FLuc counter 24µM.
Screening COC(=O)c1ccc(N=NNc2cccc(Br)c2)cc1 returned NPC1 prom act 1.3µM, ELG1 genotox inconclusive, SMN2 splice enh 5µM, p53 reactivation inconclusive, FLuc counter 7.6µM and Rab9 promoter act 1.3µM.
Screening CCN1CCN(C(=O)c2ccc3c(c2)N(Cc2cc(C)ccc2C)C(=O)c2ccccc2S3=O)CC1 (stereo not given) returned SMN2 splice enh inactive and FLuc counter inactive.

Screening results: PubChem, National Center for Advancing Translational Sciences (NCATS)
